Test results published in PubChem BioAssay.

System: PRMT1 (protein arginine N-methyltransferase 1)
Test: small molecules binding arginine methyltransferase PRMT1 – biochemical, small-molecule microarray, 635 nm fluorescence, primary screen (AID 1088);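 also: binding of Prmt1 protein to compounds spotted on small-molecule microarray slides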
Conditions: higher = more signal

Structure (SMILES) | composite z-score
CCCC1(C(=O)OC)C=C2C(=C(C)C(=O)C2C)CN1 (stereo not given) | -1.06
NCCCCCNC(=O)[C@@H]1C[C@@H]2C(=O)N[C@@H](CCCCN)C(=O)N2[C@@H]1c1ccc(O)cc1 | 1.53
CCCN1C(=O)[C@]2(Cc3ccccc31)N=C(c1ccc(OCCCO)cc1)O[C@@H]2c1ccccc1 | 1.55
CCN(CC)c1ccc(N2CC=CC34O[C@@H]5/C=C\CCCOC(=O)C5[C@H]3C(=O)N(C(C)CO)[C@@H]4C2=O)cc1 (stereo not given in full) | 0.428
NC(=O)[C@H]1[C@@H]2C(=O)O[C@@H](c3ccccc3)[C@@H](c3ccccc3)N2[C@@H](c2ccc(OCCO)cc2)[C@]12C(=O)Nc1ccc(C#CCCO)cc12 | 1.41
CC(C)C(CO)N1C(=O)[C@@H]2[C@H]3C(=O)OCC=C[C@H]3OC23C=CCN(c2ccc(Cl)cc2)C(=O)[C@@H]13 (stereo not given in full) | 0.193
C=CCNC(=O)[C@@H]1[C@H]2C(=O)O[C@H](c3ccccc3)[C@H](c3ccccc3)N2[C@H](c2ccccc2OCCO)[C@@]12C(=O)Nc1ccc(C#CCC(C(=O)OC)C(=O)OC)cc12 | 1.45
COc1ccc(C#Cc2ccc3c(c2)[C@]2(C(=O)N3)[C@H](C(=O)O)[C@H]3C(=O)O[C@H](c4ccccc4)[C@H](c4ccccc4)N3[C@@H]2c2ccc(O)cc2)cc1 | 0.789
CCCC[C@@H](O)C1=C(COC)C[C@H]2C(=O)N(Cc3ccccc3)C(=O)[C@H]2[C@H]1CO | 0.831
COC(=O)[C@@]1(Cc2ccc(F)cc2)[C@H]2c3cc(C(=O)N4CCCC4)n(Cc4ccc(C)c(F)c4F)c3C[C@H]2CN1C(=O)c1ccccc1 | -1.69
